“And” between values parts separate entries of the source, which are not always exact repeats. Equal values may be shown once. Results filed as inconclusive are left out. The source made the active and inactive calls. Unless noted, the call rests on the fitted dose curve; in most records, active means well fitted curve in the direction sought with a large enough effect; inconclusive means small, poorly fitted or top-dose-only effect, or another doubt; inactive means no such curve, though single readings can be large; an effect the other way counts as inactive or inconclusive.
How the values were obtained:
[1] = qHTS profiling for inhibitors of Plasmodium falciparum proliferation (AID 504749); further: potency means the concentration at half of the fitted maximal effect;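 on activity, negative = inhibition: 0% = DMSO vehicle and full inhibition = artemisinin control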; on all read-outs here: nearly all actives have a fitted effect of over 60% in size; settings: P. falciparum in erythrocytes, SYBR Green DNA, 72 h; for activity, negative = inhibition: at 28.7 µM (top of the series)
How it was run: (§1)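 P. falciparum-infected erythrocytes (0.3% parasitemia, 2.5% hematocrit final) were exposed to compounds for 72 h at 37 C in 5% CO2, then lysed with SYBR Green buffer overnight at room temperature; parasite DNA fluorescence was normalized to artemisinin and DMSO controls.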

[2] = tested on: 7G8; assay: as above; settings: P. falciparum in erythrocytes, SYBR Green DNA, 72 h; series mostly up to 28.7 µM
How it was run: as §1

[3] = tested on: AA1029; assay: as above; settings: P. falciparum in erythrocytes, SYBR Green DNA, 72 h; series mostly up to 28.7 µM
How it was run: as §1

[4] = tested on: 3D7; assay: as above; settings: P. falciparum in erythrocytes, SYBR Green DNA, 72 h; series mostly up to 28.7 µM
How it was run: as §1

[5] = target: Phospholipid hydroperoxide glutathione peroxidase GPX4 (Homo sapiens) (UniProt P36969); assay: Primary qHTS Assay for Inhibitors of Recombinant Selenoprotein Glutathione Peroxidase 4 (GPX4) (AID 1845192); settings: recombinant GPX4, GR-coupled NADPH fluorescence, 15 min; series mostly up to 50 µM; further: nearly all actives have a fitted effect of over 65% in size
Sequence of Phospholipid hydroperoxide glutathione peroxidase GPX4 (Homo sapiens) (P36969 whole entry, looked up): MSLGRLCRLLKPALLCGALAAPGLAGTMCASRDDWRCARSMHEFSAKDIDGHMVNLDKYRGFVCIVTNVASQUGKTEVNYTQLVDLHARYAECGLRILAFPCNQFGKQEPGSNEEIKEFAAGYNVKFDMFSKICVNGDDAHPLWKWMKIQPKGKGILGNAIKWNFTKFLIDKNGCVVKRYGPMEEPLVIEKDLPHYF
How it was run: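 GR-coupled readout: 100 nM GR, 1 mM GSH, 0.5 mM NADPH; NADPH fluorescence (ex 340/em 450 nm) read at t=0 and after 15 min RT. GPX4 200 nM, preincubated 30 min with compound; substrate 0.5 mM CHP.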

[6] = qHTS drug screen for cell cycle checkpoint inhibitors in PARPi-resistant BRCA-mutant ovarian cancer cell lines. (AID 1963452; calls by dose curve); settings: PEO1/OlaR viability, CellTiter-Glo luminescence, 96 h, stronger effect = lower value
How it was run: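 PEO1, PEO4 and PEO1/OlaR ovarian cancer cells, 600 per well, exposed 96 h at 37C to a dilution series. Viability read by CellTiter-Glo luminescence, normalized to DMSO and empty wells; activity summarized as Z-AUC.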

[7] = target: Luciferin 4-monooxygenase (Photinus pyralis) (UniProt P08659); assay: Primary firefly luciferase (FLuc) qHTS assay for identification of artifact compounds. (AID 1845220); settings: purified firefly luciferase, luminescence, 5 min; series mostly up to 54.1 µM;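 further: plate controls were DMSO vehicle for no effect and no enzyme for full effect; nearly all actives have a fitted effect of over 60% in size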
How it was run: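 Reaction readout was CCD-imaged luminescence, taken 5 min after adding 10 nM purified firefly enzyme to compound-treated wells holding 10 uM luciferin and ATP in pH 7.6 buffer.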

[8] = tested on: Nanoluciferase (engineered Oplophorus gracilirostris luciferase); assay: Primary Nanoluciferase (NLuc) qHTS assay for identification of artifact compounds. (AID 1845222); settings: NLuc-conditioned medium, Nano-Glo luminescence, 5 min; series mostly up to 54.1 µM;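 further: NLuc secreted into diluted conditioned medium of S16 cells; 0% = DMSO and -100% = no enzyme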
How it was run: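 Concentration-response data were obtained by luminescence after 5 min with Nano-Glo substrate at 1:100. The enzyme was diluted S16 NLuc-expressing cell medium, preincubated with compound for 15 min at RT. Curves were fitted with a 4-parameter Hill model.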

[9] = Primary redox qHTS assay for identification of artifact compounds. (AID 1845223); settings: Amplex Red/HRP redox cycling with DTT, fluorescence; series mostly up to 53.8 µM;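 further: 0% = DMSO and 100% = reference compound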
How it was run: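 Amplex Red (25 uM) and HRP (250 mU/mL) in HBSS, with compounds for 15 min, then 250 uM DTT for 30 min, room temperature, dark. Fluorescence 525/598 nm read; normalized to DMSO and 10 uM DA3003; Hill fit.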

[10] = target: Cytochrome P450 3A4 (Homo sapiens) (UniProt P08684); assay: qHTS for inhibitors of CYP3A4 against the NCATS DSHEA and TCM libraries (AID 1919971); settings: recombinant CYP3A4 enzyme activity, luminescence qHTS; series mostly up to 34.1 µM;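 further: on the % scale 0 is the no-effect control and ±100 the full control effect; inhibition lowers luminescence from luciferin made by CYP3A4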
Sequence of Cytochrome P450 3A4 (Homo sapiens) (P08684 whole entry, looked up): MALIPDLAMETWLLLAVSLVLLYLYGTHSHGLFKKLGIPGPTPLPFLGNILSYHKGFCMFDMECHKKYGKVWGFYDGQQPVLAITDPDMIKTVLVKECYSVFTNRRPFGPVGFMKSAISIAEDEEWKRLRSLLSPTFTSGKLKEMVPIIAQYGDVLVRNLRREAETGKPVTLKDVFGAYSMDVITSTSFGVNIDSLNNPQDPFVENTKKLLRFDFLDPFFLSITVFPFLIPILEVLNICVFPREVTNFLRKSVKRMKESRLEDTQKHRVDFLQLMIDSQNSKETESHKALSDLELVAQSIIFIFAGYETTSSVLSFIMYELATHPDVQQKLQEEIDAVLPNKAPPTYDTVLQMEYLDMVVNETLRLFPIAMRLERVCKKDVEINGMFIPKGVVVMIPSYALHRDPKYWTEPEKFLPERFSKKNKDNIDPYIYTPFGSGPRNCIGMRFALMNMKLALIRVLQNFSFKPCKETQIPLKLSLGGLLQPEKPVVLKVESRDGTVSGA
How it was run: (§2)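 Luminescent P450-Glo readout. Enzyme plus pro-luciferin substrate in manufacturer buffer (typically 100 mM KPO4); 15 min RT preincubation; 1x NADPH regenerating system, 30-45 min RT in the dark; detection reagent 30 min.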

[11] = target: Cytochrome P450 2D6 (Homo sapiens) (UniProt P10635); assay: qHTS for inhibitors of CYP2D6 against the NCATS DSHEA and TCM libraries (AID 1919972); settings: CYP2D6 enzymatic inhibition, luminescence qHTS; series mostly up to 34.1 µM; further: on the % scale 0 is the no-effect control and ±100 the full control effect
Sequence of Cytochrome P450 2D6 (Homo sapiens) (P10635 whole entry, looked up): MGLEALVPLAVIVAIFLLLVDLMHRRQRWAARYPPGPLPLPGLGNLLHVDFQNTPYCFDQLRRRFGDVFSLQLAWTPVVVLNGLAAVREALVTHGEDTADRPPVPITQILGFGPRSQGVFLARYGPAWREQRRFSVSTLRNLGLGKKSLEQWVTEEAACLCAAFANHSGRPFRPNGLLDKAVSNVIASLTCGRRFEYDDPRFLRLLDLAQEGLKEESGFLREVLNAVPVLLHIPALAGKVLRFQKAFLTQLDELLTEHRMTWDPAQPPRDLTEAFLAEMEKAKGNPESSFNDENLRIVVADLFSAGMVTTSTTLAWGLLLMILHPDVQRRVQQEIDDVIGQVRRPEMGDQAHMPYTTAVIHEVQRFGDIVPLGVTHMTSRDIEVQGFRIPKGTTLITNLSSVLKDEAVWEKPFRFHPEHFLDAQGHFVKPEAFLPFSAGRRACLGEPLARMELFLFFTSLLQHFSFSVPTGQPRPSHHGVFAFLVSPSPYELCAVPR
How it was run: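 Steps: enzyme plus luciferin substrate dispensed; test substances pinned; 15 min RT; 1x NADPH regenerating solution added, 30–45 min RT protected from light; detection reagent, 30 min RT; luminescence measured. Minus-enzyme wells as background.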

[12] = target: Cytochrome P450 2C19 (Homo sapiens) (UniProt P33261); assay: qHTS for inhibitors of CYP2C19 against the NCATS DSHEA and TCM libraries (AID 1919974); settings: CYP2C19 enzyme inhibition, luminescence qHTS;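 further: luminescence from luciferin released by CYP2C19 oxidation of a pro-luciferin substrate; potency means the concentration at half of the fitted maximal effect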
Sequence of Cytochrome P450 2C19 (Homo sapiens) (P33261 whole entry, looked up): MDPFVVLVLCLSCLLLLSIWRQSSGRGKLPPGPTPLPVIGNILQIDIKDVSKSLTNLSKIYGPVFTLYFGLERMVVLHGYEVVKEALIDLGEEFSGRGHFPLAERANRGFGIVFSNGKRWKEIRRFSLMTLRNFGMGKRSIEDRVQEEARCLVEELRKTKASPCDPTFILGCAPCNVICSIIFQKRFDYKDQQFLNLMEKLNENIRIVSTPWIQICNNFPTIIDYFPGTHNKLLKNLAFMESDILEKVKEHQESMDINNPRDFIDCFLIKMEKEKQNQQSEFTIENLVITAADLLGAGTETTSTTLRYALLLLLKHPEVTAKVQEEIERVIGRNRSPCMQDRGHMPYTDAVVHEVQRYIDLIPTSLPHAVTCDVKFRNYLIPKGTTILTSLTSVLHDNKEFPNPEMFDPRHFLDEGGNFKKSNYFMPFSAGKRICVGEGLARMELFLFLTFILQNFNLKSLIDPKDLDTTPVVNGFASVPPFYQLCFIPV
How it was run: as §2

[13] = KB-3-1 P-gp reporter qHTS against the NCATS DSHEA and TCM libraries (AID 1919975); settings: KB-3-1 parental cells, CellTiter-Glo luminescence viability, 72 h; series mostly up to 26.1 µM; further: 0% is about no effect
How it was run: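 Cell viability qHTS: 500 KB-3-1 cells/well, substances in titration, ~72 h, 37C; luminescent CellTiter-Glo read.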

[14] = qHTS Counterscreen for compound interference against the NCATS DSHEA and TCM libraries (AID 1919978); settings: firefly luciferase detection reagent interference, luminescence;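 further: compounds preincubated with 1 µM D-luciferin or buffer before detection reagent; % of control where 0% means no effect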
How it was run: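 Interference check: test samples were incubated with D-luciferin (final 1 uM) or buffer only for 15 min, room temperature, in a qHTS titration up to 39.8 uM, then developed with detection reagent and read by luminescence.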

[15] = Dual reporter qHTS for agonist of Pregnane X Receptor (hPXR) against the NCATS DSHEA and TCM libraries: Fluorescence readout (AID 1920058); settings: PXR dual reporter cells; series mostly up to 40 µM; further: 0% is about no effect
How it was run: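 hPXR-Luc HepG2 cells (2000/well) in phenol red-free medium with charcoal-stripped FBS attached for 5 h, then were exposed to compounds for about 24 h at 37 °C. Viability was read by CellTiter-Fluor fluorescence (Ex/Em 405/540 nm) after 1 h.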

[16] = target: Nuclear receptor subfamily 1 group I member 2 (Homo sapiens) (UniProt O75469); assay: Dual reporter qHTS for agonist of Pregnane X Receptor (hPXR) against the NCATS DSHEA and TCM libraries: Luminescence readout (AID 1920059); settings: hPXR dual reporter cells, luciferase luminescence agonist; series mostly up to 40 µM; further: 0% is about no effect
Sequence of Nuclear receptor subfamily 1 group I member 2 (Homo sapiens) (O75469 whole entry, looked up): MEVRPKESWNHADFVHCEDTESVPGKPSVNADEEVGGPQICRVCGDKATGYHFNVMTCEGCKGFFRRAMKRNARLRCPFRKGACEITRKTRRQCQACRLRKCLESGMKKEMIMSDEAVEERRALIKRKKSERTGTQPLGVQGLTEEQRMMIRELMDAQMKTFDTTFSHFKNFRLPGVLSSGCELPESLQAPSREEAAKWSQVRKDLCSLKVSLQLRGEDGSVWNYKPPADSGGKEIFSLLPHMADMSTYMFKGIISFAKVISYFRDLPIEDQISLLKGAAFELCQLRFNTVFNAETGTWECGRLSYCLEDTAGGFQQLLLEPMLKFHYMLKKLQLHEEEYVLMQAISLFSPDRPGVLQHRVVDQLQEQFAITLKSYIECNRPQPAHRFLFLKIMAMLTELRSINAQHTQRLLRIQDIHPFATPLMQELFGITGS
How it was run: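 hPXR-LucHepG2 cells in phenol red-free DMEM with 5% charcoal-stripped FBS, 2000 cells/well, attached 5 h, then exposed 24 h at 37C to compounds; rifampicin as positive agonist control (2.8 nM–92 uM). Luciferase luminescence read.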

[17] = target: Nuclear receptor subfamily 1 group I member 2 (Homo sapiens) (UniProt O75469); assay: Dual reporter qHTS for antagonist of Pregnane X Receptor (hPXR) against the NCATS DSHEA and TCM libraries: Luminescence Readout (AID 1920060); settings: hPXR dual reporter cells, luciferase luminescence, antagonist mode; series mostly up to 40 µM; further: 0% is about no effect
How it was run: (§3)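 Rifampicin-stimulated (2 uM final) hPXR-luciferase HepG2 cells were treated for 24 h with DSNP/TCM substances. Viability came from CellTiter-Fluor fluorescence, reporter activity from ONE-Glo luminescence.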

[18] = Dual reporter qHTS for antagonist of Pregnane X Receptor (hPXR) against the NCATS DSHEA and TCM libraries: Fluorescence Readout (AID 1920061); settings: PXR dual reporter cells, antagonist mode; series mostly up to 40 µM; further: 0% is about no effect
How it was run: as §3

O=C(CCN1CCN(CCO)CC1)N1c2ccccc2Sc2ccc(C(F)(F)F)cc21
inactive: Potency [3]
active: Potency ([1]; parasite line A) 14.1 µM | Potency [2] 7.94 µM

C=CCN1C(=O)C(CC(C)C)NC1=S (stereo not given)
inactive: activity, negative = inhibition ([1]; parasite line A) -18.4% and 2.94% | activity, negative = inhibition ([1]; parasite line B) -2.47% and 3.7% | Potency [4] | Potency [2] | Potency [3]

CCCCC[C@H](O)/C=C/[C@@H]1[C@@H](C/C=C\CCCC(=O)O)[C@@H](O)C[C@H]1O
inactive: activity, negative = inhibition ([1]; parasite line A) 7.31% | activity, negative = inhibition ([1]; parasite line B) 11% | Potency [4] | Potency [3]

Nc1ccc(O)c(C(=O)O)c1
inactive: Potency [5] | activity, negative = inhibition ([1]; parasite line A) -0.61% | activity, negative = inhibition ([1]; parasite line B) -10.7% | Potency [4] | Potency [2] | Potency [3]

O=C(/C=C/c1ccccc1)NCCO
inactive: activity, negative = inhibition ([1]; parasite line A) 4.35% | activity, negative = inhibition ([1]; parasite line B) -2.74% | Potency [4] | Potency [2] | Potency [3]

C=C(Nc1ccc(OCC)cc1)Nc1ccc(OCC)cc1
inactive: activity, negative = inhibition ([1]; parasite line A) 1.26% and 13.3% | activity, negative = inhibition ([1]; parasite line B) -29.4% and 7.39% | Potency [4] | Potency [2] | Potency [3]

CN(C)c1ccc(C(=C2C=CC(=[N+](C)C)C=C2)c2ccccc2)cc1
active: Potency ([1]; parasite line A) 11.2 µM | Potency ([1]; parasite line B) 11.2 µM | Potency [4] 2.24 µM | Potency [2] 11.2 µM | Potency [3] 8.91 µM

O=C1NC(=O)/C(=C/c2ccc(-c3ccc(F)cc3O)o2)S1
-0.191: Z-AUC ([6]; measured here: PEO4 Z-AUC)
-0.562: Z-AUC ([6]; measured here: PEO1 parental Z-AUC)
inactive: Potency [5] | Z-AUC [6] -1.15

COc1cc(NC(C)CCCN)c2ncccc2c1 (stereo not given)
inactive: Potency [5]

Cc1[nH]cnc1CN1CCc2c(c3ccccc3n2C)C1=O
inactive: activity, negative = inhibition ([1]; parasite line A) 12% | activity, negative = inhibition ([1]; parasite line B) 7.41% | Potency [4] | Potency [2] | Potency [3]

CC1(C)S[C@@H]2[C@H](NC(=O)[C@H](N)c3ccc(O)cc3)C(=O)N2[C@H]1C(=O)O
inactive: Potency [5] | Potency [7] | Potency [8] | outcome [9]

O=C(O)c1cc(O)c(O)c(O)c1
active: Potency [12] 3.55 µM
inactive: Potency [5] | outcome [10] | outcome [11] | outcome [13] | max response [14] -2.87% | outcome [15] | outcome [16] | outcome [17] | outcome [18] | activity, negative = inhibition ([1]; parasite line A) -23.1% | activity, negative = inhibition ([1]; parasite line B) -29.8% | Potency [3]

— PubChem BioAssay (NCATS)
